aGal spleen mod: alpha-galactosidase A (human) modulation; P06280; human spleen homogenate, 4MU-alpha-Gal fluorescence, 40 min; Potency, µM (highest dose often 80 µM), without a hit: at the highest dose activity change, negative = inhibition, most hits filed as inhibitors; 240,000 compounds, 0.008% hits; AID 2107;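 further: potency means the concentration at half of the fitted maximal effect; 0% = enzyme with vehicle and -100% = no enzyme basal signal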
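Spleen homogenate 1 ug + cpd (titration) + 4-MU-alpha-D-galactopyranoside 1 mM; 37C 40 min; 50 mM citrate/phosphate pH 5.0, 0.01% Tween-20; stop pH 10; fluorescence 365/440; AC50 via Hill.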
GAA inh: alpha-glucosidase (human) inhibition. P10253. purified human GAA, 4-MU-alpha-glucoside fluorescence. Potency, µM (titrated, usually from 76.9 µM), for the others: top-dose activity change, negative = inhibition, most hits filed as inhibitors. 200,000 compounds, 0.005% hits. AID 1466;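 further: potency means the concentration at half of the fitted maximal effect; plate controls were uninhibited enzyme wells for no effect and no-enzyme background for full effect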
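Fluorogenic assay: 4 nM human alpha-glucosidase with 400 uM 4-methylumbelliferyl-alpha-D-pyranoside in 50 mM citrate/phosphate, 0.005% Tween-20, pH 5.0, 20 min at room temperature. Compounds tested up to 77 uM; AC50 from Hill fits.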
GLA inh pH 4.5: alpha-galactosidase A (human) inhibition, pH 4.5. purified enzyme, 4-MU-alpha-Gal fluorescence, pH 4.5. activity change, negative = inhibition, % at 105 µM. 230,000 tested, under 10 active;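 further: 0% = full activity with enzyme and -100% = basal without enzyme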
Target sequence (P06280 whole entry, looked up): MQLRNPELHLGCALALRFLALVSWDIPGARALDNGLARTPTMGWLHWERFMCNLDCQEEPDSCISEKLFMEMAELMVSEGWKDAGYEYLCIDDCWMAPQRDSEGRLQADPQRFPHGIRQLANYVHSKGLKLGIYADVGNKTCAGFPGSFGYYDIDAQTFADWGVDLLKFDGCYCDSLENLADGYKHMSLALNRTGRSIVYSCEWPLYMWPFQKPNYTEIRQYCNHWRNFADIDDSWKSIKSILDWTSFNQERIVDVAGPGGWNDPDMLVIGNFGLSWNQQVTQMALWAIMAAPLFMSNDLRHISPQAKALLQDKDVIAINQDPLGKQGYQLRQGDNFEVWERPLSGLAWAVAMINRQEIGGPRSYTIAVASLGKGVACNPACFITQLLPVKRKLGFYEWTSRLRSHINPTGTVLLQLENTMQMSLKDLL
N370S GC: inhibits or activates N370S mutant glucocerebrosidase | N370S GC spleen homogenate, 4MU-glucoside fluorescence | AID 2101 | 330,000 compounds, 0.092% hits | Potency, µM (highest dose often 59.4 µM), inactives show at the top dose activity change, negative = inhibition, most hits filed as inhibitors;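 further: potency means the concentration at half of the fitted maximal effect; 0% = full enzyme activity and -100% = no enzyme basal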
GAA glycogen: alters human alpha-glucosidase cleavage of glycogen | P10253 | recombinant GAA, glycogen substrate, Amplex Red glucose oxidase fluorescence | Potency, µM (titrated, usually from 76.4 µM), for the others: at the highest dose activity change, negative = inhibition, usual class: inhibitors | 300,000 compounds, 0.38% hits | AID 2100;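 further: potency means the concentration at half of the fitted maximal effect; 0% = full enzyme reaction and -100% = no-enzyme basal signal; the screen sought inhibitors and activators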
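Recombinant human alpha-glucosidase (4 nM final) hydrolysed bovine liver glycogen (30 ug) for 40 min at 37 C in pH 5.0 citrate/phosphate with 0.01% Tween-20. Released glucose detected by glucose oxidase/Amplex Red, Ex 573/Em 610 nm. Compounds up to 77 uM; AC50 from Hill fits.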
aGlu spleen mod: inhibitors or activators of human alpha-glucosidase in spleen homogenate | human spleen homogenate, 4-MU-alpha-glucoside fluorescence | Potency, µM (doses to about 79.9 µM), for inactives: at the highest dose activity change, negative = inhibition, usual class: inhibitors | 240,000 compounds, 0.006% hits;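 further: potency means the concentration at half of the fitted maximal effect; 0% = enzyme with vehicle and -100% = no enzyme basal signal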
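Compounds were titrated against alpha-glucosidase in spleen homogenate at pH 5.0, with 1 mM 4-methylumbelliferyl substrate for 40 min at 37 C. Reactions were quenched with pH 10 NaOH/glycine and fluorescence measured.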
* marks the source's active call; other numbers are inactive results; ? = inconclusive; · = not tested or not shown; ! = not active in a repeat; [ ] = remark or other dose. Shown are actives, neighbours in structure and some others; about 0.43% of the full set was active somewhere. The call rests on the fitted dose curve; in most records, active means well fitted curve in the direction sought with a large enough effect; inconclusive means small, poorly fitted or top-dose-only effect, or another doubt; inactive means no such curve, though single readings can be large; an effect the other way counts as inactive or inconclusive.

SMILES | aGal spleen mod | GAA inh | GLA inh pH 4.5 | N370S GC | GAA glycogen | aGlu spleen mod
COc1ccc(OC)c(Nc2nc(=O)c3cccnc3s2)c1 | 1% | ? | 9 | 4% | 28µM* | 2%
CN(C)c1ccc(N/C=C/C(=O)c2ccccc2)cc1 | -14% | -13% | 3 | -9% | 14µM* | 5%
C/C(=N\NC(=O)c1ccccc1F)c1ccc2c(c1)Nc1ccccc1S2 | 5% | 0% | 1 | 11% | 25µM* | -2%
COc1cc(C)c(N)cc1C(C)C | 12% | 0% | -6 | -1% | 14µM* | -1%
COC/C=C/C1=CC2=CC(=O)C(C)(OC(=O)c3cnc4ccccc4n3)C(=O)C2=CN1Cc1ccc2c(c1)OCO2 (centres undefined) | 1%[17.5 µM] | · | -7 | 6%[12.8 µM] | · | 5%[17.4 µM]
Cc1ccc(NC(=O)CCCc2nnc3n(C)c(=O)c4sccc4n23)cc1C | · | · | · | · | -4%[76.3 µM] | ·
Cc1ccc(-c2nc3ncccn3c2Nc2ccccc2C)o1 | -2% | -6% | -6 | -11% | ? | -4%
Cc1cc(C)cc(N2C(N)=NC(N)=NC2c2ccccc2F)c1 (centres undefined) | · | · | · | 16µM* | -12% | ·
C#CCOCCOCCOCCNc1nc(N2CCOCC2)nc(N2CCN(C(=O)CCCCCCCCCCNC(=O)[C@@H]([C@H](C)CC)n3cc(CCCCCN)nn3)CC2)n1 | · | · | · | -29% | · | ·
CC1COC(=O)O1 (centres undefined) | 21% | · | · | -11% | · | 8%
COC(=O)C1=C(C(=O)OC)[C@@H]2N(C)c3ccc(OC)cc3[C@@]23C[C@@H](C(=O)OC)N(S(=O)(=O)c2c(C)noc2C)C3=N1 | 7%[17.5 µM] | · | 7 | 3%[12.8 µM] | · | 9%[17.4 µM]
CCc1cc(C(c2ccccn2)N2CCN(C)CC2)c(NC(=O)c2ccccc2)s1 (centres undefined) | 2% | -7% | -25 | 14µM* | -4% | 0%
Cc1nonc1C(=O)N/N=C/c1ccc(O)c(O)c1 | 0% | 0% | 5 | 7% | 7.9µM* | -6%
O=C(O)C[C@@H]1C(=O)O[C@@H]2C(COC(=O)c3cc(O)c(O)c(O)c3)O[C@@H](OC(=O)c3cc(O)c(O)c(O)c3)[C@@H](OC(=O)c3cc(O)c(O)c4c3[C@H]1[C@H](O)C(=O)O4)[C@H]2OC(=O)c1cc(O)c(O)c(O)c1 (some centres undefined) | 10% | · | -1 | -19% | 1.6µM* | ?
COc1cc(-c2nc3cnccn3c2Nc2ccc(C)cc2)ccc1O | 1% | -1% | 0 | -13% | 11µM* | -4%
Cc1ccc2nc(-c3cccnc3)c(Nc3ccc(C(C)C)cc3)n2c1 | · | · | · | · | -9%[76.3 µM] | ·
CCn1c2ccccc2c2cc(CN3CCN(Cc4ccccc4C)CC3)ccc21 | · | · | · | · | -11%[76.3 µM] | ·
Oc1ccc(Nc2nc(-c3ccc(O)cc3)cs2)cc1 | 2% | -2% | 9 | 16µM* | 25µM* | 0%
CCCCCCCCOc1c(OC)cc(/C=C/C(=O)N2CCN(c3ccc(C)c(C)c3)CC2)cc1OC | -17% | · | · | -2% | · | -7%
Cc1ccccc1Nc1c(-c2ccccn2)nc2ccccn12 | -1% | -2% | -3 | -10% | ? | -1%
Cc1ccc(C(O)(C(=O)NNc2ccccn2)c2ccc(C)cc2)cc1 | 6% | -11% | -8 | -4% | 5µM* | -6%
c1ccc(Nc2nc(-c3ccoc3)nc3ccccc23)cc1 | 13% | · | · | 13µM* | · | 5%
CN1c2ccccc2C(C)(C)C12C=Nc1c(cc(N3CCOCC3)c3ccccc13)O2 (centres undefined) | 9% | 5% | -15 | ? | -22% | 3%
CCn1c(SCC(=O)c2ccc(O)c(O)c2)nnc1-c1ccc(C)cc1 | -7% | -5% | 3 | -17% | 12µM* | -4%
CO[C@H]1COC(=O)[C@H](C)NC(=O)[C@@H](C)COC(=O)C/C=C\[C@@H]1C | 0%[17.5 µM] | · | · | 10%[12.8 µM] | · | 11%[17.4 µM]
SMILES | aGal spleen mod | GAA inh | GLA inh pH 4.5 | N370S GC | GAA glycogen | aGlu spleen mod
CCOc1ccc(C(c2c(NC(=O)c3ccccc3)sc(C)c2C)N2CCN(C)CC2)cc1 (centres undefined) | 2% | ? | -3 | 16µM* | -3% | 2%
CC(C)[C@H](NC(=O)[C@@H](Cc1c[nH]c2ccccc12)NC(=O)[C@H](Cc1ccc(O)cc1)NC(=O)[C@@H](N)CC(=O)O)C(=O)N[C@H](Cc1c[nH]c2ccccc12)C(=O)N[C@H](Cc1c[nH]c2ccccc12)C(=O)N[C@@H](CCCCN)C(N)=O | 24% | · | · | -1% | · | 4%
CN=c1scc(-c2ccco2)n1/N=C/c1ccc(O)c(O)c1 | -8% | -11% | -1 | -23% | 5.6µM* | -5%
C=CCN1c2ccccc2[C@]23C[C@@H](C(=O)OC)N(S(=O)(=O)c4ccc5c(c4)OCCN5C)C2=NC(C(=O)OC)=C(C(=O)OC)[C@H]13 | -5%[17.5 µM] | · | 0 | -11%[12.8 µM] | · | 4%[17.4 µM]
Oc1ccc(O)c(Cc2nc3ccccc3s2)c1 | 3% | -18% | -11 | 6% | 5.6µM* | -3%
Nc1cnn([C@@H]2O[C@H](CO)[C@@H](O)[C@H]2O)c(=O)n1 | -5% | · | · | -10% | · | 1%
COCc1cc(C)nc(SCC(=O)c2ccc(O)c(O)c2)c1C#N | -3% | -9% | 3 | -2% | 14µM* | -6%
O=C(O)c1cc(NCc2ccc3c(c2)OCO3)ccc1N1CCOCC1 | 8% | -1% | 5 | -9% | 5µM* | 5%
Cc1[nH]c2ccccc2c1/C=N/NC(N)=S | 9% | · | -1 | -11% | ? | -26%
COc1ccc(NC2=C(Cl)C(=O)N(c3ccccc3)C2=O)c(OC)c1 | -10% | -9%[15.4 µM] | · | 12% | 3% | -7%
CC(C)C[C@H](NC(=O)CNC(=O)[C@H](CCC(N)=O)NC(=O)[C@H](CC(C)C)NC(=O)[C@H](CC(C)C)NC(=O)[C@H](CCCNC(=N)N)NC(=O)[C@H](CCC(N)=O)NC(=O)[C@H](CC(C)C)NC(=O)[C@H](CCCNC(=N)N)NC(=O)[C@H](C)NC(=O)CNC(=O)[C@H](CCC(=O)O)NC(=O)[C@H](CCCNC(=N)N)NC(=O)[C@H](CC(C)C)NC(=O)[C@H](CCCNC(=N)N)NC(=O)[C@H](CO)NC(=O)[C@H](CC(C)C)NC(=O)[C@H](CCC(=O)O)NC(=O)[C@H](CO)NC(=O)[C@@H](NC(=O)[C@H](Cc1ccccc1)NC(=O)[C@@H](NC(=O)CNC(=O)[C@H](CC(=O)O)NC(=O)[C@H](CO)NC(=O)[C@@H](N)Cc1cnc[nH]1)[C@@H](C)O)[C@@H](C)O)C(=O)N[C@H](C(N)=O)C(C)C | -16% | · | · | -1% | · | 7%
COc1cccc(CNC(=O)Nc2cccs2)c1 | 6% | -4% | -6 | -13% | ? | -17%
CC(C)C/C(O)=C/c1nc2cc(Cl)ccc2oc1=O | -8% | 0% | 2 | 2% | ? | -6%
CCCC(=O)NC(=S)Nc1cccc2c(O)cccc12 | 2% | -4% | 5 | -8% | 8.9µM* | 8%
OC[C@@H]1OC(O)[C@@H](O)[C@H](O)[C@@H]1O (some centres undefined) | 2% | · | · | -12% | · | -2%
COc1cc(CNc2ccc3c(c2)CCC3)cc(OC)c1O | -10% | 5% | 3 | 2% | 25µM* | -17%
COc1ccc(C(=O)COC(=O)CN2CC(=O)Oc3ccccc32)cc1Br | -3% | 6% | 3 | -2% | 3.1µM* | -4%
CCOC(=O)OCC1OC(C#Cc2ccccc2)C=CC1OC(=O)OCC (centres undefined) | -3%[17.5 µM] | · | · | -13%[12.8 µM] | · | 4%[17.4 µM]
Cc1[nH]c2ccccc2c1/C=N/Nc1nc2ccccc2[nH]1 | 9% | · | -4 | 21% | ? | 2%
CNC(=O)CN1C(=O)c2cccc3cccc1c23 | -11% | -1% | -1 | 3% | 6% | -13%
C/C(=N\NC(=S)Nc1ccccc1)C1Cc2ccccc2C(=O)O1 (centres undefined) | -5% | · | -14 | 11% | 16µM* | 2%
Cc1ccc(Nc2nc(=O)c3cccnc3s2)cc1 | 6% | 2% | 3 | 0% | -7% | 3%
Cc1cc(CN2CCN(CC(=O)Nc3cc(Cl)ccc3-n3cncn3)CC2)no1 | · | · | · | 4% | · | ·
Cc1ccccc1N=C1NC(=O)CC(c2ccccc2)S1 (centres undefined) | -5% | 1% | -5 | -5% | 11µM* | 6%
C(=N\Nc1nc2ccccc2[nH]1)/c1ccccc1 | 0% | -2% | 9 | -27% | ? | -15%
CCOC(=O)c1[nH]c2ccccc2c1NC(=S)Nc1ccccc1C | 9% | -8% | 1 | 3% | 14µM* | -3%
